# Laboratory results reported in ChEMBL document CHEMBL4513216, “Probing the Open Global Health Chemical Diversity Library for Multistage-Active Starting Points for Next-Generation Antimalarials” (ACS Infect Dis, 2020).
# Out of some 68,000 compounds screened, about 2,700 (4%) showed an effect of 50% or more. This is one part of a sample in which strong results are shown more often than they occur.
# Test system: Plasmodium berghei
# Assay: Screen against P. berghei liver stage (PbLuc), transformed with Luciferase, at 2uM
# Assay type: functional, HepG2
# Conditions: tested at 2 uM
row,Compound,INHIBITION [%]
1,CN(CCOc1cccc(F)c1)Cc1nc2c(cnn2C)c(=O)[nH]1,47.87
2,CC(C)CN1CCC2(Cc3ccccc3NC2=O)C1 (centres undefined),-1.69
3,CNC(=O)CN1CC[C@H]2CN(C(=O)c3cccc(C)c3)C[C@H]2C1,30.63
4,Cc1cnn(CC2CCCN2CC(=O)N(C)CCC#N)c1 (centres undefined),-31.3
5,CNC(=O)C(NC(=O)c1nccn2ccnc12)c1ccc(F)c(F)c1 (centres undefined),29.53
6,CCOc1ccc(Cl)c(C(=O)N(C)C)n1,-23.4
7,CC(=O)N1CCC2(CC1)CN(C(=O)c1cccc3[nH]ccc13)CCO2,37.41
8,FC(F)(F)c1ccnc(N2CCCC(N3CCOCC3)C2)c1 (centres undefined),60.13
9,CC(C)(C)C(NC(=O)CCS(C)(=O)=O)c1ccc(F)cc1F (centres undefined),41.84
10,Cn1ccc(NCc2cc3cc(F)ccc3o2)n1,5.1
11,Cc1cccnc1CN1CCN(C(=O)CCn2ccc(=O)[nH]c2=O)CC1,35.88
12,c1ccc(O[C@H]2CO[C@@]3(CCN(Cc4ccc5c(c4)OCO5)C3)C2)nc1,40.83
13,Cc1nccc(NCc2cc3n(n2)CCCN(C(=O)C2CCC2)C3)n1,55.7
14,C1CC(CN2CCc3c(nnn3CC3CC3)C2COCC2CC2)C1 (centres undefined),-38.23
15,Cc1nsc(NC2CCOC3(CCCCC3)C2)n1 (centres undefined),62
16,Cn1c(CN2CCCCC2)cc(=O)c(O)c1CN1CCCCC1,14.97
17,O=C(N[C@@H]1CN(Cc2ccoc2)C[C@@H]2CCCO[C@@H]21)C1CCC1,-8.62
18,Cc1cnn(CC2CCCCN2C(=O)c2ccc(NC3CC3)nc2)c1 (centres undefined),14.53
19,c1cc(CN2CCC3(CCOCC3COCC3CC3)CC2)co1 (centres undefined),39.18
20,COc1ccccc1-n1nc(CC(C)C)nc1Cc1nnc(N)s1,-28.44
21,O=C1CCC[C@]2(CN(S(=O)(=O)N3CCCCC3)C[C@H]2c2cccnc2)N1,-0.64
22,Cn1nc(C(=O)N2CCOCC2)c2c1CN(CC1CCC1)C2,36.29
23,Cc1ccccc1[C@@H]1CN(C(=O)c2ccc3[nH]nnc3c2)C[C@H]1C(=O)O,-45.64
24,Cn1cc(CN(C(=O)c2ccc(O)c(Cl)c2)C2CC2)cn1,-33.15
25,C=C(C)CN1CCC(NC(=O)c2scnc2C)CC1,-7.13
26,CC(C)N1CCC(CC(=O)N2CCN(Cc3nccn3C)CC2)CC1,29.41

row,Compound,INHIBITION [%]
1,Cc1noc(C)c1C(=O)N1CCCC1(C)C(=O)NC1CCCC1 (centres undefined),11.32
2,Cc1c(-c2cc(C(=O)N3CCc4ncc(Cl)cc4C3)on2)cnn1C,-30.88
3,Cc1noc(-c2ccnc(Oc3ccc(CN4CCCC4)cc3C)c2)n1,27.72
4,O=C(NCCCN1CCOCC1)c1ccc(-n2ccc3ccccc32)s1,28.31
5,CCc1nnsc1C(=O)N1CCCC1c1c(C)nn(C)c1OC (centres undefined),-12.75
6,CCC(=O)N1CCN(c2nc(C)nc3c(C)nn(C)c23)CC1,13.72
7,CCC(CO)NC(=O)c1cc(COc2ccc(OC)cc2Cl)[nH]n1 (centres undefined),45.82
8,CC(=O)Nc1ccc(CNc2ccn(Cc3ccccc3)n2)cc1,35.56
9,CN1CCN(C(=O)C[C@@H]2COC[C@H]3CN(c4ccncn4)C[C@@H]23)CC1,-69.07
10,Cc1cc(N2CCN(C(=O)c3cnn(C(C)C)c3)CC2)cc(C)n1,44.95
11,CC(C)COC[C@@H]1CC[C@H]2[C@H](CCN2C(=O)c2ccncc2F)O1,31.08
12,CC(=O)N1CCC2(CC1)CN(CC(C)C)CC21CCNC1=O (centres undefined),63.35
13,NC(=O)COc1ccc(CN2CCC(O)(CN3CCCCC3)C2)cc1Cl (centres undefined),-32.93
14,O=C(O)c1ncccc1OCC(F)(F)F,55.73
15,CCC(C(=O)Nc1ccc2nc(C)oc2c1)N1CCCC1=O (centres undefined),14.06
16,CC(C)c1cc(C(=O)N2CCC3(CC2)c2ccccc2[C@@H](N)[C@@H]3O)cs1,16.28
17,CCCN1CCN(S(=O)(=O)c2ccccc2OC)[C@H]2CS(=O)(=O)C[C@H]21,52.45
18,CC(=O)N(Cc1noc(C)n1)C1CCN(Cc2ccncc2Cl)C1 (centres undefined),53.72
19,c1ccc(O[C@H]2COCCN(CC3CC3)C2)cc1,20.5
20,CC(C)c1nnc2n1CCN(Cc1ncc(-c3ccccc3)o1)C2,-58.75
21,Cc1ccc2cc(C(=O)N3CCN(C(=O)N(C)C)CC3)ccc2n1,7.02
22,CCc1nc(C)c(CN2CCN(c3ncnc4scc(C)c34)CC2)[nH]1,-33.43
23,CCn1ccc2ccnc(CC3CN(C(=O)Cn4ccnc4C)C3)c21,2.78
24,O=C(c1cnc(OCC(F)(F)F)c(Cl)c1)N1CCc2ccc(O)cc2C1,64.2
25,CCN(C)C[C@@H]1CN(S(=O)(=O)c2cccc(C#N)c2)C[C@@H]1CO,14.82
26,Cc1c(C(C)NCC2CCCC2)cnn1-c1ccc(F)cc1F (centres undefined),10.05

row,Compound,INHIBITION [%]
1,O=C1N(CCc2ccccc2)CCCC12CCN(C(CO)CO)C2 (centres undefined),57.92
2,CC1CCCN(C(=O)CNC(=O)c2ccoc2)C1 (centres undefined),-13.92
3,Cc1[nH]ncc1C(=O)N1CCCC(c2ccn[nH]2)C1 (centres undefined),-1.46
4,CC(C)N(C)CC(=O)NCCc1nc(C(F)(F)F)cs1,-18.28
5,CC(NCc1ccc(F)cc1)c1ccc2[nH]c(=O)[nH]c2c1 (centres undefined),-32.84
6,Cc1ccc(CCNC(=O)NCc2cccc(OC(F)F)c2)cn1,-16.71
7,CC(=O)NC1CCN(c2ncnc3c2c(C)nn3C)C1 (centres undefined),32.56
8,Cc1c(NC(=O)NC2CCCC2)cccc1C(=O)N1CCSCC1,-12.09
9,CC(C)Oc1cccc(C(=O)C2CCCN(C(=O)c3cncs3)C2)c1 (centres undefined),30.07
10,COc1ccc(F)cc1S(=O)(=O)N1CCC(OC)CC1,28.55
11,CC(C)CN1CCN(C(=O)c2ccn(C)c(=O)c2)CC1,1.36
12,CC(C)NC(=O)CCNC(=O)c1cc(F)ccc1NS(C)(=O)=O,-84.03
13,CCN1Cc2ccccc2CC2(CCN(C(=O)N(C)C)CC2)C1=O,14.94
14,Cc1nnc2n1CCN(C(C(=O)N1CCCCC1)c1ccccc1)C2 (centres undefined),-40.65
15,Fc1ccc(CN2CCC(c3n[nH]c4ncccc34)CC2)cc1F,19.51
16,COc1cccc(OCC2CCCN(C(=O)CCn3ccnc3)C2)c1 (centres undefined),50.59
17,COc1ccc(CC(=O)NCCCc2nnc3nc(C)cc(C)n23)cc1,0.54
18,O=C(NCc1cc(-c2ccccc2)no1)NCC1CCCO1 (centres undefined),-3.26
19,c1cnc(N2CCC3(CC2)CC(NCC2CC2)c2ccccc23)nc1 (centres undefined),33.11
20,OC(CNCCn1cccn1)c1ccc(F)c(F)c1 (centres undefined),21.91
21,CO[C@H]1CN(C(=O)c2cccc(C)n2)CC[C@@]12CCCO2,19.91
22,CN(Cc1ccccc1F)C(C(N)=O)c1ccccc1 (centres undefined),24.62
23,Cc1ccc(N2CCCC(NCC(=O)NCC3CC3)C2)nn1 (centres undefined),42.92
24,O=C(CN1C(=O)c2ccccc2C1=O)N1CCOC2(CCOCC2)C1,13.46
25,Cc1nc(C(=O)N2CCN(c3ccc(Cl)c(Cl)c3)CC2)cs1,23.19
26,COC(=O)c1cc(OCC2CCC2)cc(C(=O)N[C@@H]2CCCNC2)c1,-28.09

row,Compound,INHIBITION [%]
1,Cc1nc(C)n(CC2CCCN(CCOc3ccccc3C#N)C2)n1 (centres undefined),-70.51
2,c1ccc2[nH]c(C3CCN(Cc4nc(C5CC5)no4)CC3)cc2c1,-3.99
3,c1csc(CN2C[C@@H](n3cccn3)[C@H]3OCCC[C@H]32)c1,51.85
4,COc1ccc(N2CCC(N(C)C(=O)Nc3ccncc3)CC2)cc1,-18.09
5,CCc1n[nH]c(C2CN(C(=O)c3ncoc3CC)CCO2)n1 (centres undefined),-15.34
6,CNC(=O)CS(=O)(=O)C1CCN(S(=O)(=O)c2ccccc2Cl)CC1,68.69
7,COc1ccc2c(c1)CCN2Cc1nc2c(cnn2C)c(=O)[nH]1,52.17
8,CCn1cc2c(n1)CN(Cc1ccncc1)CC2COCC1CC1 (centres undefined),14.94
9,Cc1cc(C(C)NC(=O)c2ccc(O)nc2)c(C)o1 (centres undefined),56.96
10,CSc1ccc(NC(=O)Cc2cccc(O)c2)nc1,55.36
11,CCCS(=O)(=O)NC(C)C(=O)NCc1ccc(N2CCCC2)nc1 (centres undefined),-5.15
12,COc1ncc(C(=O)NCc2ccc(Br)cc2)cn1,18.8
13,Cc1ccn2c(=O)cc(CSCC(=O)Nc3nnc(C(C)C)s3)nc2c1,4.89
14,Cn1cc(N2CC3(CCN(Cc4cccnc4)CC3)OCC2=O)cn1,54.44
15,O=C(CC1CC1)N1CCC2(COCc3cnc(N4CCOCC4)nc32)C1 (centres undefined),51.72
16,Cc1cc(CN(C)c2nc(-c3ccco3)nc3c2CCN(C)CC3)on1,67.05
17,CN(CCc1ccccn1)C(=O)c1cccs1,24.64
18,O=C1N(Cc2ccccc2F)CCCC12CCN(C1CCSCC1)C2 (centres undefined),11.26
19,Cn1c(=NC(=O)CSCC(=O)Nc2nccs2)sc2ccccc21,-29.3
20,Cc1nocc1C(=O)N1CCc2c(CN(C)C)nn(C)c2C1,51.81
21,COc1ccc(C2=Nn3c(CCCN)nnc3-c3ccccc3C2)cc1,6.9
22,CCOCCN1CCc2cncnc2C1,31.51
23,Cc1nc(C2CCCN2C(=O)c2ccc(F)cc2)ncc1C(N)=O (centres undefined),21.33
24,CC(C(=O)N1CCN(Cc2ccc3c(c2)OCO3)CC1)n1ccnc1 (centres undefined),17.98
25,Cc1cc(C(F)(F)F)nc(CNC(=O)CCC2CCCCN2C)n1 (centres undefined),54.77
26,CN(C)Cc1ccnc(C2CCCN2Cc2ccc(F)cn2)n1 (centres undefined),18.38
